The text below walks through data of PubChem BioAssay AID588342 (National Center for Advancing Translational Sciences (NCATS), 2011).

Among all 360,000 compounds or so, about 25,000 (6.9%) were called active. A call without a number means that no potency is given here. About 9% were inconclusive and are not listed. Calls follow the shape of the dose curve; as a rule, active = well fitted inhibition curve with a large enough effect; inconclusive = small, poorly fitted or top-dose-only effect; inactive = flat fitted curve, though single readings scatter. The sample as a whole holds a higher share of actives than the screen did.
Potency is read from the fitted curve at half-maximal effect.

Luciferin 4-monooxygenase (Photinus pyralis), sequence (P08659 whole entry, looked up): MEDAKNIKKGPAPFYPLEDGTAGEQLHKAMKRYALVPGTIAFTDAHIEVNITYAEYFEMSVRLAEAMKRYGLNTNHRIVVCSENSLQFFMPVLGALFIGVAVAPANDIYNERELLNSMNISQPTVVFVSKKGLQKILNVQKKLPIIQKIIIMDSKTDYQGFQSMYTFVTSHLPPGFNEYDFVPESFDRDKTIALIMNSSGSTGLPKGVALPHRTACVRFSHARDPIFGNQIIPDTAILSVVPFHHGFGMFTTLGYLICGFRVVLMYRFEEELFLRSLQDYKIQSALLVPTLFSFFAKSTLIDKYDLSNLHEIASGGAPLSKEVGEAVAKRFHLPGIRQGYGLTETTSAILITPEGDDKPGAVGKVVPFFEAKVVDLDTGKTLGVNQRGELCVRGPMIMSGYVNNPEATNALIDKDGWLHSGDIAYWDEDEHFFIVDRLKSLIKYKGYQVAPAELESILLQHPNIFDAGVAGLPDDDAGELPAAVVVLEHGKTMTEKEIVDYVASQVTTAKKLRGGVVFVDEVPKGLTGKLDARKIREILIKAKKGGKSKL

This test concerns the target Luciferin 4-monooxygenase (Photinus pyralis) (UniProt P08659). Put plainly: qHTS profiling assay for firefly luciferase inhibitor/activator using purifed enzyme and Km concentrations of substrates (counterscreen for miR-21 project). Also: nearly all actives have a fitted effect of over 55% in size. Conditions: purified FLuc, luminescence inhibition; series mostly up to 57.5 µM. Put shortly: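 Purified P. pyralis luciferase (10nM final) with 10uM D-luciferin and 10uM ATP (Km levels) in 50mM Tris acetate pH 7.5, 10mM Mg acetate, 0.01% Tween-20, 0.05% BSA; qHTS 6-point titration, ~60 µM downward; luminescence read.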
On the technique in general: qHTS replaces the single test concentration by a dilution series.
For the compound `CCc1ccccc1OCC(=O)Nc1ccc(C)c(S(=O)(=O)N2CCCCCC2)c1`, the Potency entry was “inactive”.
For `CCOC(=O)c1cc2cc3ccccc3cc2oc1=O`, the Potency is 9.53 µM (active).
The value for `C=CCNC(=O)COC(=O)CNC(=O)c1cc(Cl)cc([N+](=O)[O-])c1` was “inactive”; that for `Cc1cccc(N(C(=O)c2sc(C)nc2C)C(C(=O)NCC2CCCO2)c2ccccc2)c1` (stereo not drawn) was “inactive”; that for `CC(=O)c1sc(NC(=O)c2ccc(C)cc2)nc1C` was 1.9 µM (active).
The same measure for `COc1ccc(S(=O)(=O)NCc2cccn2Cc2cccc(C)c2)cc1`: “inactive”; for `CCC(=O)c1cc(F)ccc1OCC(=O)Nc1ccc2c(c1)OCCO2`: “inactive”.
Regarding `COc1ccccc1NC(=O)c1sc2nc(C)c(C(=O)Nc3ccc(Cl)cc3)c(-c3ccc(Br)cc3)c2c1N`, the Potency result was “inactive”.
Consider `COc1ccc(OC)c(/C=C/C(=O)c2ccc3c(c2)OCO3)c1`, for which the Potency is 4.78 µM (active).
The value for `COc1ccc(Cn2cccc(NC(=O)Nc3ccc(C#N)cc3)c2=O)cc1` was “inactive”; that for `CC(=O)Nc1c(C)nn(-c2ccccc2)c1N1CCC(C(=O)Nc2cc(Cl)ccc2C)CC1` was “inactive”.
The value for `COCCCNC(=S)N(CCN(C)C)Cc1cc2cc3c(cc2[nH]c1=O)OCCO3` was “inactive”.
The same measure for `CC(C)c1ccc(NC(=O)COC(=O)c2ccc(CN3CCCC3=O)cc2)cc1`: “inactive”.
With `COc1ccc(CNC(=O)CS(=O)Cc2nc(-c3cccc(C)c3)oc2C)cc1` (stereo not drawn), the Potency entry is “inactive”.
The value for `Cc1cc(C)c(NC(=O)Cn2c(SCC(=O)NCc3ccccc3)nc3ccccc32)c(C)c1` was “inactive”; that for `CCc1c(C)sc(NC(=O)C2c3ccccc3Oc3ccccc32)c1C(=O)OC(C)C` was “inactive”.
The same measure for `COc1cccc(NC(=O)CN2C(=O)c3ccccc3Sc3ncccc32)c1`: “inactive”; for `CCN(C(=O)COc1cccnc1[N+](=O)[O-])C1CCS(=O)(=O)C1` (stereo not drawn): “inactive”; for `O=C(CN1CCSCC1)N/N=C/c1ccc(Cl)cc1`: “inactive”.
The value for `CC1CCN(CC(=O)c2c[nH]c3ccccc23)CC1` was “inactive”.
As for `CCC(=O)Nc1nc(C)c(C(=O)Nc2cccc(Cl)c2)s1`, the Potency entry is “inactive”.
Regarding `O=c1oc(/C=C/c2ccccc2)nc2ccccc12`, the Potency result was “inactive”.
Take `COC(=O)c1cn(CC(=O)NCc2cccs2)c2ccccc12`: the Potency result is “inactive”.
The same measure for `COc1ccccc1C(=O)NC(CCSC)C(=O)N1CCN(C/C=C/c2ccccc2)CC1` (stereo not drawn): “inactive”.
The value for `COc1ccc(/C=C(\C#N)c2c[nH]c3ccccc23)cc1` was 19 µM (active).
The same measure for `CC(=O)Oc1ccc(N(C(C)=O)S(=O)(=O)c2ccc3ccccc3c2)cc1Br`: “inactive”; for `COc1cccc(N(CC(=O)Nc2cccc(F)c2)S(C)(=O)=O)c1`: “inactive”.
For the compound `CCCCOc1ccc(C(=O)Nc2cccc(-c3nc4ccccc4o3)c2C)cc1`, the Potency result was “inactive”.
The value for `Nc1ccc(S(=O)(=O)Nc2nccc(/C=C/c3ccc(Br)s3)n2)cc1` was “inactive”; that for `COC(=O)c1cccc(NC(=O)c2cccc(N3C(=O)CCC3=O)c2)c1` was “inactive”; that for `Cc1ccc(NC(=O)c2cnc(SCC(=O)NCC3CCCO3)n(C)c2=O)cc1` (stereo not drawn) was 9.53 µM (active).
Turning to `COc1ccc(C(=O)OCC(=O)NC(=O)CCSc2ccccc2)cc1`, the Potency entry was “inactive”.
The same measure for `O=C(c1cccc(Br)c1)N1CCN(C2=NS(=O)(=O)c3ccccc32)CC1`: “inactive”; for `Cc1cccc(NC(=O)CSc2nnc(CNC(=O)c3cccc(C)c3)n2-c2ccccc2)c1`: “inactive”; for `COc1ccc(S(=O)(=O)Nc2ccccc2C(=O)N2CCCC2)cc1C`: “inactive”.
With `CN(C)c1ccc(NC(=S)N(CCc2ccccc2)C2CC(=O)N(c3c(Cl)cccc3Cl)C2=O)cc1` (stereo not drawn), the Potency entry is “inactive”.
In the case of `CC(=O)O[C@H]1c2ccccc2-c2ccccc2[C@@H]1OC(C)=O`, the Potency result was “inactive”.
The value for `O=C(Nc1cccnc1Cl)c1cc(-c2cccc(Cl)c2)on1` was “inactive”; that for `Cc1cc(/C=C(/C#N)C(=O)Nc2ccc(Cl)cc2)c(C)n1-c1cccnc1` was “inactive”.
`O=C(Nc1ccccc1)c1ccc2c(c1)OCO2`: the Potency is 12 µM (active).
The value for `O=C(Nc1ccc(N2CCN(C(=O)C3CC3)CC2)cc1)c1cccs1` was “inactive”.
The same measure for `CCN(CC)c1cc(NC2CCCCC2)c2c3c(onc13)-c1ccccc1C2=O`: “inactive”.
The value for `Cc1ccc(/C=N/NC(=O)CN2CCN(Cc3ccccc3)CC2)s1` was “inactive”; that for `CCOC(=O)C1=C(c2ccccc2)O/C(=C(/C(=O)OC)C(F)(F)F)S1` was “inactive”; that for `O=C(COC(=O)C1CC2C=CC1C2)Nc1ccccc1` (stereo not drawn) was 16.9 µM (active).
On to `COc1ccc(-n2c(SCC(N)=O)nc3c(oc4ccccc43)c2=O)cc1`, for which the Potency result was “inactive”.
The value for `COc1ccc(NC(=O)C(Br)C(C)C)cc1` (stereo not drawn) was “inactive”; that for `CCC(=O)N1c2ccccc2CC1C(=O)N1CCN(c2cccc(OC)c2)CC1` (stereo not drawn) was “inactive”; that for `Cc1ccccc1NC(=O)c1cc(S(=O)(=O)Nc2cccc(C(=O)O)c2)ccc1Cl` was “inactive”.
The same measure for `Cc1sc2nc(CC(N)=O)[nH]c(=O)c2c1-c1ccccc1`: “inactive”; for `CCOc1ccccc1NC(=O)Cn1c(=O)n(Cc2ccco2)c(=O)c2sc3ccccc3c21`: “inactive”; for `CCOc1ccc(NC(=O)CN(C)C(=O)CSc2ccccc2)cc1OCC`: “inactive”.
The value for `CCCCn1c(CNC(=O)C23CC4CC(CC(C4)C2)C3)nnc1SCC(=O)Nc1ccc(C)cc1` was “inactive”.
For the compound `CC1CCCC(NC(=O)COC(=O)[C@@H]2CC(O)CN2S(=O)(=O)c2ccc3c(c2)OCCO3)C1C` (stereo partly drawn), the Potency entry is “inactive”.
For `Cc1onc(-c2ccccc2Cl)c1C(=O)OCc1nnc(-c2ccccc2)o1`, the Potency entry is “inactive”.
With `COc1cccc(-c2coc3cc4oc(=O)c(CC(=O)O)c(C)c4cc23)c1`, the Potency was 19 µM (active).
For `CCCCN1Cc2c(nc3cc(-c4ccccc4)[nH]n3c2=O)C1=O`, the Potency was 19 µM (active).
The value for `CCC(=O)N1CCc2cc(Br)cc(S(=O)(=O)CCC(=O)N3CCN(c4ccc(F)cc4)CC3)c21` was “inactive”; that for `Cc1ccccc1CS(=O)(=O)CC1Nc2ccc(C(=O)NCc3ccc(Cl)cc3)cc2NC1=O` (stereo not drawn) was “inactive”.
The value for `Cc1cc(=O)c2cc(C(=O)Nc3cccc(C)c3C)ccc2[nH]1` was “inactive”; that for `c1ccc2c(c1)OCCOCCOCCO2` was “inactive”; that for `Fc1ccc(COc2ccc(-c3nnco3)cc2)cc1` was 13.5 µM (active).
The same measure for `O=C(NCC1CCCO1)c1ccc(S(=O)(=O)Nc2ccc(F)cc2)cc1` (stereo not drawn): “inactive”; for `CC(C)NC(=O)C(=O)N/N=C/c1ccco1`: “inactive”; for `COc1ccc(/C=N/N(C)C2=NS(=O)(=O)c3ccccc32)cc1OC`: “inactive”.
Turning to `COc1ccc(-c2ocnc2C(=O)Nc2ccc3c(c2)CCC3)cc1`, the Potency is 7.57 µM (active).
The same measure for `CN(C)S(=O)(=O)c1ccc(C(=O)N(Cc2cccnc2)c2nc3c(F)cc(F)cc3s2)cc1`: “inactive”.
The value for `O=C(Cc1cccs1)Nc1nnc(C2CC2)s1` was “inactive”; that for `COc1ccccc1N1CCN(C(=O)c2c(-c3c(Cl)cccc3Cl)noc2C)CC1` was “inactive”; that for `COc1ccc(-c2nn(-c3ccccc3)cc2/C=C\C(=O)N2CCOCC2)cc1[N+](=O)[O-]` was “inactive”.
The same measure for `O=C(CC1Oc2ccc(Cl)cc2NC1=O)NCc1ccccc1` (stereo not drawn): “inactive”; for `CSc1ccccc1NC(=O)c1cnc2sc(C)cn2c1=O`: 5.36 µM (active); for `Brc1cccc(-c2nnn3c2nc(NC2CCCCC2)c2ccccc23)c1`: “inactive”.
In the case of `Cc1ccc(C)c(N2CCN(C(c3ccccc3)c3nnc(-c4ccccc4)o3)CC2)c1` (stereo not drawn), the Potency entry is “inactive”.
The value for `CCCCCCOc1ccc(OC(=O)c2cccnc2)cc1` was “inactive”.
As for `Cc1ccc(OCCCCc2c(C)n[nH]c2C)cc1`, the Potency entry is “inactive”.
The same measure for `CCC(=O)c1c[nH]c(C(=O)NCC2CCCO2)c1` (stereo not drawn): “inactive”; for `c1cnc(N2CCN(c3ccc4ccccc4n3)CC2)nc1`: 5.36 µM (active); for `Cc1ccc2oc(C(=O)Nc3ccc(S(=O)(=O)N4CCCCCC4)cc3)cc(=O)c2c1`: “inactive”.
Turning to `CCc1cc(CNC(=O)CC2C(=O)NCCN2CC2CCCCC2)on1` (stereo not drawn), the Potency entry was “inactive”.
The value for `COc1ccc(C(=O)NC(=S)NNC(=O)c2c(-c3ccccc3)noc2C)cc1` was “inactive”.
The value for `CCCC(=O)NC(=S)Nc1ccc(CN2CCOCC2)cc1` was “inactive”; that for `COc1cccc(CNC(=O)CN2C(=O)CCc3cc(S(=O)(=O)N4CCOCC4)ccc32)c1` was “inactive”.
The same measure for `COc1ccc2c(c1)CCc1c(C(=O)N3CCCC3)noc1-2`: 12 µM (active); for `COCCCNC(=O)CNC(=O)c1nn(-c2ccc(OC)cc2)c(=O)c2ccccc12`: “inactive”; for `CCOC(=O)CSc1nnc(NC(=O)c2cccc(S(=O)(=O)N3CCCC3)c2)s1`: 23.9 µM (active).
As to `CC(=O)Nc1ccc(OC(=O)COc2ccc(Br)cc2)cc1`, the Potency result was “inactive”.
The same measure for `c1csc(-c2cn3c(n2)SCC3)c1`: “inactive”; for `O=C(CSc1nc2c(c(=O)[nH]1)CN(Cc1ccc3c(c1)OCO3)CC2)Nc1cc(F)ccc1F`: “inactive”; for `O=C(CCCCCNC(=O)c1ccccc1)N/N=C/c1ccccc1`: “inactive”.
The same measure for `O=C(Nc1ccccc1Cl)N1CCC(CN2CCCC2)CC1`: “inactive”.
With `O=C(O)COCC(=O)NCc1csc2ccc(Cl)cc12`, the Potency entry is “inactive”.
The value for `c1ccc2c(NC3C4CC5CC(C4)CC3C5)nc(N3CCOCC3)nc2c1` (stereo not drawn) was “inactive”.
With `CCOC(=O)c1cnc2c(c(C)nn2CC)c1Cl`, the Potency result was “inactive”.
Consider `Cc1cc(/C=N/Nc2ccc([N+](=O)[O-])cn2)c(C)n1-c1cccc(C(=O)O)c1`, for which the Potency entry was “inactive”.
The value for `COc1ccc(C2=CC(c3cccc(OC)c3)n3nnnc3N2)cc1` (stereo not drawn) was “inactive”.
Regarding `c1ccc(C2=Nc3cccc4cccc(c34)N2)cc1`, the Potency was 15.1 µM (active).
The same measure for `O=C(OCC(O)C(O)COC(=O)c1ccccc1)c1ccccc1` (stereo not drawn): “inactive”; for `NC(N)=N/N=C/c1ccc(OCc2ccc(Cl)cc2Cl)cc1`: 16.9 µM (active).
The same measure for `COc1ccc2c(c1)c(N1CCCC1=O)c(C(=O)Nc1ccc(OC)c(Cl)c1)n2C`: “inactive”; for `CCCn1nc(NC(=O)C(C)C)c2cc3cc(OC)ccc3nc21`: “inactive”.
As for `COCCN(Cc1ccco1)C(=O)Cn1ncc2c([nH]c3ccccc32)c1=O`, the Potency entry was “inactive”.
The same measure for `CCn1c(/C=N/NC(=O)c2ccc(OC)cc2)nc2ccccc21`: 13.5 µM (active).
